Here are results for four molecules from the supplement of paper PMC8728848.

Holding throughout (assay): glycan array binding signal (z-score within array); higher = stronger binding
What all share (conditions): glycan notation: IUPAC condensed, linker removed

Assay [1] concerns the target Glc(a1-3)Glc(a1-3)Glc(a1-3)Glc. In outline: (§1)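 Columns mapping to the same glycan were averaged after glycan names were converted to IUPAC-condensed notation. The data come from 3228 arrays in the Consortium for Functional Glycomics database, limited to those with an available protein sequence. Binding is reported as a within-array Z-score averaged across arrays of one protein sequence and across linkers.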

The target in assay [2] is Glc(a1-4)Glc(a1-4)Glc(a1-4)Glc(a1-4)Glc(a1-4)Glc(a1-4)Glc(a1-4)Glc(a1-4)Glc(a1-4)Glc. In outline:
as §1

Assay [3] addresses Glc(b1-3)Glc(b1-3)Glc(b1-3)Glc(b1-3)Glc(b1-3)Glc. The method in brief: as §1
In assay [4] the target is Glc(b1-3)Glc(b1-3)Glc(b1-3)Glc(b1-3)Glc(b1-3)Glc(b1-3)Glc(b1-3)Glc(b1-3)Glc(b1-3)Glc(b1-3)Glc. The method in brief:
as §1

Assay [5] addresses Glc(b1-3)Glc(b1-3)Glc(b1-3)Glc(b1-3)Glc(b1-3)Glc(b1-3)Glc(b1-3)Glc(b1-3)Glc(b1-3)Glc(b1-3)Glc(b1-3)Glc. In outline:
as §1

The target of assay [6] is Glc(b1-3)Glc(b1-3)Glc(b1-3)Glc(b1-3)Glc(b1-3)Glc(b1-3)Glc(b1-3)Glc(b1-3)Glc(b1-3)Glc(b1-3)Glc(b1-3)Glc(b1-3)Glc. The method in brief:
as §1

Assay [7] deals with Glc(b1-4)Glc(b1-4)Glc(b1-4)Glc(b1-4)Glc(b1-4)Glc(b1-4)Glc. The method in brief: as §1
Assay [8] has as its target Glc(b1-2)Glc(b1-2)Glc(b1-2)Glc(b1-2)Glc(b1-2)Glc(b1-2)Glc(b1-2)Glc(b1-2)Glc. The method in brief: as §1
For the next assay, the target named is Glc(a1-2)Glc. In outline: as §1
In the next assay the target is Glc(a1-3)Glc(a1-3)Glc. In outline:
as §1

In assay [9] the target is Glc(a1-3)Glc(a1-3)Glc(a1-3)Glc(a1-3)Glc(a1-3)Glc. In outline:
as §1

The next assay addresses Glc(b1-2)Glc. In outline:
as §1

In assay [10] the target is Glc(b1-3)Glc(b1-3)Glc(b1-3)Glc(b1-3)Glc(b1-3)Glc(b1-3)Glc(b1-3)Glc. The method in brief:
as §1

For assay [11], the target named is Glc(b1-3)Glc(b1-3)[Glc(b1-6)]Glc(b1-3)Glc(b1-3)Glc(b1-3)Glc(b1-3)Glc(b1-3)Glc(b1-3)Glc. In outline: as §1
For assay [12], the target named is Glc(b1-3)[Glc(b1-6)]Glc(a1-3)Glc(b1-3)[Glc(b1-6)]Glc. The method in brief: as §1
Assay [13] deals with Glc(b1-4)Glc(b1-4)Glc(b1-4)Glc(b1-3)Glc. In outline: as §1
The target of assay [14] is Glc(b1-6)Glc(b1-6)Glc(b1-6)Glc(b1-6)Glc(b1-6)Glc(b1-6)Glc(b1-6)Glc(b1-6)Glc(b1-6)Glc(b1-6)Glc(b1-6)Glc(b1-6)Glc(b1-6)Glc(b1-6)Glc. In outline:
as §1

The target of another assay is Glc(a1-2)Glc(a1-2)Glc. The method in brief:
as §1

For assay [15], the target named is Glc(b1-2)Glc(b1-2)Glc(b1-2)Glc(b1-2)Glc. The method in brief: as §1
Assay [16] concerns the target Glc(b1-2)Glc(b1-2)Glc(b1-2)Glc(b1-2)Glc(b1-2)Glc(b1-2)Glc(b1-2)Glc(b1-2)Glc(b1-2)Glc(b1-2)Glc. The method in brief: as §1
Assay [17] has as its target Glc(b1-4)Glc(b1-4)Glc(b1-3)Glc. The method in brief: as §1
The target in assay [18] is Glc(b1-4)Glc(b1-4)Glc(b1-4)Glc(b1-4)Glc. In outline:
as §1

For assay [19], the target named is Glc(b1-4)Glc(b1-4)Glc(b1-4)Glc(b1-4)Glc(b1-4)Glc(b1-4)Glc(b1-4)Glc(b1-4)Glc(b1-4)Glc. The method in brief:
as §1

In assay [20] the target is Glc(b1-4)Glc(b1-4)Glc(b1-4)Glc(b1-4)Glc(b1-4)Glc(b1-4)Glc(b1-4)Glc(b1-4)Glc(b1-4)Glc(b1-4)Glc(b1-4)Glc(b1-4)Glc. In outline:
as §1

The target of the next assay is Glc(b1-6)Glc(b1-6)Glc. The method in brief:
as §1

Assay [21] deals with Glc(b1-6)Glc(b1-6)Glc(b1-6)Glc(b1-6)Glc(b1-6)Glc(b1-6)Glc(b1-6)Glc(b1-6)Glc(b1-6)Glc. In outline:
as §1

The sample as a whole holds a higher share of the strongest signals than the screen did.

B1: Lam16A (Thermotoga maritima), Q9WXN1 (protein)
chain: EQINNGTFDEPIVNDQANNPDEWFIWQAGDYGISGARVSDYGVRDGYAYITIADPGTDTWHIQFNQWIGLYRGKTYTISFKAKADTPRPINVKILQNHDPWTNYFAQTVNLTADWQTFTFTYTHPDDADEVVQISFELGEGTATTIYFDDVTVSPQ
For the molecule B1, the “glycan array binding signal (z-score)” value was -0.373 in assay [1]; -0.363 in [2]; 1.79 in [3]; 3.64 in [4]; 4.46 in assay [5]; 4.88 in assay [6]. Moreover, the “glycan array binding signal (z-score)” value in [7] is -0.373.

B2: DC-SIGNR (Homo sapiens), Q9H2X3 (protein)
chain: QVSKVPSSLSQEQSEQDAIYQNLTQLKAAVGELSEKSKLQEIYQELTQLKAAVGELPEKSKLQEIYQELTRLKAAVGELPEKSKLQEIYQELTRLKAAVGELPEKSKLQEIYQELTRLKAAVGELPEKSKLQEIYQELTELKAAVGELPEKSKLQEIYQELTQLKAAVGELPDQSKQQQIYQELTDLKTAFERLCRHCPKDWTFFQGNCYFMSNSQRNWHDSVTACQEVRAQLVVIKTAEEQNFLQLQTSRSNRFSWMGLSDLNQEGTWQWVDGSPLSPSFQRYWNSGEPNNSGNEDCAEFSGSGWNDNRCDVDNYWICKKPAACFRDE
Turning to B2, the “glycan array binding signal (z-score)” value is 1.64 in [8] and -0.981 in assay [6].

B3: Cel5A (Cellvibrio mixtus), A0A266Q9Z0 (protein)
chain: TSVAGCSGVTAWNSTAVYTGGNEVVRNGVKYQAKWWTQGQDPVTNSSADGVWANKGQC
B3: the “glycan array binding signal (z-score)” value with Glc(a1-2)Glc was -0.981; in the assay with Glc(a1-3)Glc(a1-3)Glc, -0.977; in [9] it was -0.941; in the assay with Glc(b1-2)Glc it was -0.411; in assay [10], 2.06; in [11], 2.2. In addition, the “glycan array binding signal (z-score)” value was 2.44 in assay [12], 1.17 in [13] and -0.119 in [14].

B4: Unk16A (Cellvibrio mixtus), Q336L6 (protein)
chain: VAYNTTGASSSAASSSAPSSASSSSSSAAPVLLSQGRPVTASSNFQPAANAVDGNGGTRWESTHGVSPSWIMVDLGSSKNLSQVIIDWEAANAANYLVQASNNGMSWTTLKIITTGAFGDRTDTHSVAGNYRYVRIYATARSAGNQWGYSIWELKITGN
On to B4, for which the “glycan array binding signal (z-score)” value is -0.668 with Glc(a1-2)Glc(a1-2)Glc; -0.662 in assay [2]; 2.23 in assay [15]; 3.49 in assay [8]; 2.77 in assay [16]; 4.32 in assay [12]. Besides, the “glycan array binding signal (z-score)” value in assay [17] is -0.192; in assay [18], -0.479; in assay [19], -0.167; in [20], -0.398; with Glc(b1-6)Glc(b1-6)Glc, -0.248; in [21], 0.062.
